Results filed as inconclusive are left out. Calls of active or inactive are those of the source. How the source made its calls: active means hit-call score of the fitted dose curve at least 0.9, where 1 is the maximum; inconclusive means response in the unintended direction; inactive means score below 0.9. Where a SMILES comes first, the peptide text is derived from it. [ ]: non-standard residue; d: D form. pGlu = O=C1CC[C@@H](C(=O)O)N1; Thz = O=C(O)[C@@H]1CSCN1

Sequence of Cellular tumor antigen p53 (Homo sapiens) (P04637 whole entry, looked up): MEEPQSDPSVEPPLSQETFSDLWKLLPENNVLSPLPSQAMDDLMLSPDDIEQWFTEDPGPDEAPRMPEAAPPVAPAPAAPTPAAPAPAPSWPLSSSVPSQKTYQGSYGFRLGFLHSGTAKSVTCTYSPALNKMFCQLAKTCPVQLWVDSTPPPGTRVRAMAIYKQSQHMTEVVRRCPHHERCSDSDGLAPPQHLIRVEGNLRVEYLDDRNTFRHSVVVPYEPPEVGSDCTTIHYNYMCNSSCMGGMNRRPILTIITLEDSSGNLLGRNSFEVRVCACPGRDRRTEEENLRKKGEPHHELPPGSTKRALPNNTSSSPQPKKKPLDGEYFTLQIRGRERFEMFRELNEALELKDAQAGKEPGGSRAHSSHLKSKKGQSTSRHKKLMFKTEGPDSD

In the first assay the target is Cellular tumor antigen p53 (Homo sapiens) (UniProt P04637). Briefly: TOX21_p53_BLA_p3_ratio: Tox21 HCT-116 p53 Agonism Beta-lactamase Assay, Ratio, Phase 3 (AID 2283596). Summed up:
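Cells were seeded at 4000/well, rested 5 h at 37C, then dosed with DMSO compound solutions (217-fold dilution) for 16 h. CCF4-AM substrate was loaded for 2 h at room temperature, and the 460/530 nm emission ratio was fitted for gain of signal versus DMSO.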
Regarding `CCN(CC)c1cccc(O)c1`, the result was inactive.
With `CNC(=O)OCc1cccc(COC(=O)NC)n1`, the result was inactive.
For `CCCCCCCC`, the outcome was inactive.
Regarding `C[N+](C)(C)CCOC(=O)CCC(=O)OCC[N+](C)(C)C`, the result was inactive.
Take `CCOC(=O)c1c[nH]c2cc(OCC(C)C)c(OCC(C)C)cc2c1=O`: the outcome was inactive.
On the same count and under the same terms, as for H-RKDVY-OH, the entry is “inactive”; as for `C[C@H]1[C@@H](OC(=O)CCC(=O)O)O[C@@H]2OC3(C)CC[C@H]4[C@H](C)CC[C@@H]1[C@@]24OO3`, “inactive”.
For the molecule `CCCN(CCC)CCc1cccc2c1CC(=O)N2`, the outcome was inactive.
For the molecule `CC(C)Cn1cnc2c(N)nc3ccccc3c21`, the result was inactive.
With `C/C=C/C=C/CO`, the result was inactive.
Same read-out and setting: as for `CC(C)(C)OCC1CO1` (stereo not given), the entry is “inactive”; as for `CO[C@H]1C[C@H](O[C@H]2[C@H](C)[C@@H](O[C@@H]3O[C@H](C)C[C@H](N(C)C)[C@H]3O)[C@@H](C)C[C@]3(CO3)C(=O)[C@H](C)[C@@H](O)[C@@H](C)[C@@H](C)OC(=O)[C@@H]2C)O[C@@H](C)[C@@H]1O`, “inactive”; as for `CCCCS`, “inactive”.
As to `CC1CC(C)C(=O)C1=O` (stereo not given), the outcome was inactive.
Take `NC(CSCC(=O)O)C(=O)O` (stereo not given): the result was inactive.
On to `O=C1CC[C@@H](C(=O)N2CSC[C@H]2C(=O)O)N1` ([pGlu]-[Thz]-OH), for which the outcome was inactive.
As to `CCCCCCCCCCCCCCCC(=O)NCCO`, the outcome was inactive.
Turning to `Cc1cn[nH]c1`, the outcome was inactive.
Still for that read-out and setting: as for `CN(C)CCn1nnnc1SCC1=C(C(=O)O)N2C(=O)[C@@H](NC(=O)Cc3csc(N)n3)[C@H]2SC1`, the entry is “inactive”.
Same read-out and setting: as for `c1coc(Cn2cccc2)c1`, the entry is “inactive”; as for `CC(C(=O)O)c1ccc2c(c1)[nH]c1ccc(Cl)cc12` (stereo not given), “inactive”; as for `OCc1ccccc1O`, “inactive”.
Regarding `CC=CC(=O)CC`, the outcome was inactive.
On to `CN(C)CCC=C1c2ccccc2CSc2ccccc21`, for which the result was inactive.
For `CC1(C)[C@H](C(=O)O)N2C(=O)C[C@H]2S1(=O)=O`, the result was inactive.
As for `CCCCCC=CCC1CC(=O)OC1=O` (stereo not given), the outcome was inactive.
For `CCC(=O)OC`, the outcome was inactive.
On to `C#CCN(C)CCCOc1ccc(Cl)cc1Cl`, for which the result was inactive.
As to `C[C@@H]1C[C@H]2[C@@H]3CCC4=CC(=O)C=C[C@]4(C)[C@@]3(F)[C@@H](O)C[C@]2(C)[C@@]1(O)C(=O)COC(=O)c1cccc(S(=O)(=O)O)c1`, the outcome was inactive.
On the same count and under the same terms, as for `N=C(N=C(N)N)N1CCOCC1`, the entry is “inactive”; as for `C[S+](CC[C@H](N)C(=O)O)C[C@H]1O[C@@H](n2cnc3c(N)ncnc32)[C@H](O)[C@@H]1O` (stereo not given in full), “inactive”; as for `O=[N+]([O-])c1ccccc1Nc1ccccc1`, “inactive”.
In the case of `NS(=O)(=O)c1cc(Cl)c(Cl)c(S(N)(=O)=O)c1`, the result was inactive.
Regarding `CN(C)CCC(c1ccccc1)c1ccccn1` (stereo not given), the result was inactive.
In the case of `N.N.O=C([O-])C1(C(=O)[O-])CCC1.[Pt+4]`, the outcome was inactive.
For the molecule `C[C@@]12C(=O)OC(=O)[C@]1(C)C1CCC2O1`, the result was inactive.
On to `C[C@@H](O)[C@H](N)C(=O)O`, for which the result was inactive.
In the case of `O=C(O)c1cccc(Cl)c1Cl`, the result was inactive.
On to `CC[N+](C)(C)Cc1ccccc1Br`, for which the outcome was inactive.
On to `Cc1c(NC(=O)c2cccnc2)c(=O)n(-c2ccccc2)n1C`, for which the outcome was inactive.

For another assay the target is unchanged. Briefly: TOX21_p53_BLA_p5_ratio: Tox21 HCT-116 p53 Agonism Beta-lactamase Assay, Ratio, Phase 5 (AID 2283599). The procedure, abridged:
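HCT-116 cells carrying a p53-inducible beta-lactamase reporter were seeded at 4000 cells/well and dosed after 5 h with compound in DMSO (217-fold dilution). After 16 h at 37C, CCF4-AM substrate was added for 2 h, and the 460/530 nm emission ratio was scored as gain-of-signal versus DMSO.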
For `CCN(CC)c1cccc(O)c1`, the result was inactive.
On the same count and under the same terms, as for `CNC(=O)OCc1cccc(COC(=O)NC)n1`, the entry is “inactive”; as for `CCCCCCCC`, “inactive”; as for `C[N+](C)(C)CCOC(=O)CCC(=O)OCC[N+](C)(C)C`, “inactive”.
`CCOC(=O)c1c[nH]c2cc(OCC(C)C)c(OCC(C)C)cc2c1=O`: the result was inactive.
Consider H-RKDVY-OH, for which the result was inactive.
On to `C[C@H]1[C@@H](OC(=O)CCC(=O)O)O[C@@H]2OC3(C)CC[C@H]4[C@H](C)CC[C@@H]1[C@@]24OO3`, for which the outcome was inactive.
As for `CCCN(CCC)CCc1cccc2c1CC(=O)N2`, the result was inactive.
`CC(C)Cn1cnc2c(N)nc3ccccc3c21`: the result was inactive.
Still for that read-out and setting: as for `C/C=C/C=C/CO`, the entry is “inactive”; as for `CC(C)(C)OCC1CO1` (stereo not given), “inactive”.
On to `CO[C@H]1C[C@H](O[C@H]2[C@H](C)[C@@H](O[C@@H]3O[C@H](C)C[C@H](N(C)C)[C@H]3O)[C@@H](C)C[C@]3(CO3)C(=O)[C@H](C)[C@@H](O)[C@@H](C)[C@@H](C)OC(=O)[C@@H]2C)O[C@@H](C)[C@@H]1O`, for which the outcome was inactive.
`CCCCS`: the result was inactive.
The same measure, in the same setting: in the case of `CC1CC(C)C(=O)C1=O` (stereo not given) it was “inactive”.
The same measure, in the same setting: in the case of `NC(CSCC(=O)O)C(=O)O` (stereo not given) it was “inactive”.
`O=C1CC[C@@H](C(=O)N2CSC[C@H]2C(=O)O)N1` ([pGlu]-[Thz]-OH): the outcome was inactive.
The same measure, in the same setting: in the case of `CCCCCCCCCCCCCCCC(=O)NCCO` it was “inactive”; in that of `Cc1cn[nH]c1`, “inactive”; in that of `CN(C)CCn1nnnc1SCC1=C(C(=O)O)N2C(=O)[C@@H](NC(=O)Cc3csc(N)n3)[C@H]2SC1`, “inactive”.
Still for that read-out and setting: as for `c1coc(Cn2cccc2)c1`, the entry is “inactive”; as for `CC(C(=O)O)c1ccc2c(c1)[nH]c1ccc(Cl)cc12` (stereo not given), “inactive”.
Same read-out and setting: in the case of `OCc1ccccc1O` it was “inactive”; in that of `CC=CC(=O)CC`, “inactive”; in that of `CN(C)CCC=C1c2ccccc2CSc2ccccc21`, “inactive”.
`CC1(C)[C@H](C(=O)O)N2C(=O)C[C@H]2S1(=O)=O`: the result was inactive.
Consider `CCCCCC=CCC1CC(=O)OC1=O` (stereo not given), for which the result was inactive.
Same read-out and setting: in the case of `CCC(=O)OC` it was “inactive”; in that of `C#CCN(C)CCCOc1ccc(Cl)cc1Cl`, “inactive”.
Take `C[C@@H]1C[C@H]2[C@@H]3CCC4=CC(=O)C=C[C@]4(C)[C@@]3(F)[C@@H](O)C[C@]2(C)[C@@]1(O)C(=O)COC(=O)c1cccc(S(=O)(=O)O)c1`: the result was inactive.
With `N=C(N=C(N)N)N1CCOCC1`, the outcome was inactive.
As for `C[S+](CC[C@H](N)C(=O)O)C[C@H]1O[C@@H](n2cnc3c(N)ncnc32)[C@H](O)[C@@H]1O` (stereo not given in full), the result was inactive.
The same measure, in the same setting: in the case of `O=[N+]([O-])c1ccccc1Nc1ccccc1` it was “inactive”; in that of `NS(=O)(=O)c1cc(Cl)c(Cl)c(S(N)(=O)=O)c1`, “inactive”; in that of `CN(C)CCC(c1ccccc1)c1ccccn1` (stereo not given), “inactive”.
For `N.N.O=C([O-])C1(C(=O)[O-])CCC1.[Pt+4]`, the outcome was inactive.
Take `C[C@@]12C(=O)OC(=O)[C@]1(C)C1CCC2O1`: the outcome was inactive.
`C[C@@H](O)[C@H](N)C(=O)O`: the outcome was inactive.
As for `O=C(O)c1cccc(Cl)c1Cl`, the outcome was inactive.
On the same count and under the same terms, in the case of `CC[N+](C)(C)Cc1ccccc1Br` it was “inactive”; in that of `Cc1c(NC(=O)c2cccnc2)c(=O)n(-c2ccccc2)n1C`, “inactive”.

Values taken from PubChem BioAssay (EPA / NIEHS).
